SMARCA2 activ: increases SMARCA2 function in MMTV reporter cells; MG213 cells, MMTV-luciferase reporter, dexamethasone, overnight; activation, % at 9.1 µM; hit rate 1% among 370,000; AID 652017; in the data active = activation above about 7.8%;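 also: 0% = vehicle wells and 100% = reference activator wells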
esBAF inh: inhibitors of esBAF chromatin remodeling in mouse ES cells. Bmi1-luciferase knock-in reporter, 24 h; 100% = twice the neutral-well signal. hit rate 2% among 350,000. AID 602393. reporter increase, % at 12.5 µM; in the data active = activation above about 40%; inconclusive = no clear call, values can overlap the other calls;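 also: 0% = median of the plate's neutral control wells and 100% = double that signal; a rise in the Bmi1 reporter signal indicates esBAF inhibition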
HSF-1 act: increases HSF-1 driven luciferase reporter signal; NIH3T3-HGL HSF-1 luciferase reporter, MG132, 8 h; 100% = twice DMSO control signal; activation, % at 9 µM; hit rate 1.7% among 300,000;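 active = mean replicate activation of at least 50% with a set share of replicates each reaching 50%; inconclusive = only one of those two conditions met; inactive = mean below 50% and too few replicates reaching it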;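 also: 0% = median of the neutral control wells and 100% = twice that signal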
Wnt bcat act: activators of Wnt/beta-catenin signaling. Wnt/beta-catenin reporter cell assay, activator, plate reader. activation, % at 9.35 µM. hit rate 1.2% among 300,000; in the data active = activation above about 30%, passing the limit was not always enough; inconclusive = no clear call, values can overlap the other calls;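 also: 0% = neutral control wells and 100% = positive control wells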
MITF act: activators of MITF-driven TRPM1 promoter activity in SK-MEL-5 cells. SK-MEL-5 TRPM1-promoter luciferase, 24 h; % of positive control, neutral wells = 0. activation, % at 12.5 µM. hit rate 0.75% among 300,000. AID 588334;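 active = mean activation of at least 80% with every replicate also reaching 80%; inconclusive = mean reaches 80% but some replicate falls short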;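 also: 0% = neutral control wells and 100% = parthenolide positive control wells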
HSF1 inhib: HSF1 inhibition; NIH3T3-HGL HSE-luciferase, MG132-induced, luminescence 8 h; stronger effect = lower value; activity change, negative = inhibition, % at 7.5 µM (by protocol); hit rate 0.77% among 300,000; AID 2098;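 active = more than half of replicate wells show activity change below -50%, luminescence cut by over half; inconclusive = some wells, but at most half, below -50%; inactive = no replicate well below -50%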;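 also: luciferase reports HSF-1 transcriptional activity via heat shock element; 0% = median of DMSO wells and -100% = zero luminescence signal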
Starred values were filed as active, the others as inactive. Only some compounds are listed: those with a hit (about 4.3% of all), similar ones and a draw of the others.

Results for C/C=C/c1cnc2c(c1)C(=O)N([C@H](C)CO)C[C@@H](C)[C@H](CN(C)Cc1ccccc1)O2 ?
esBAF inh: -2.3

How did CCOc1ccc(C(=O)N(Cc2ccc(OC)cc2)Cc2cc3cc(OC)ccc3[nH]c2=O)cc1 do in these assays?
SMARCA2 activ: -2.6; esBAF inh: -1.5; HSF-1 act: 64.8*; MITF act: -14.4; HSF1 inhib: 39.6

How did CC1CCN(C(=O)COC(=O)c2ccc3c(c2)OCO3)CC1 do in these assays?
SMARCA2 activ: 2.0; esBAF inh: 47.6*; HSF-1 act: 20.0; Wnt bcat act: 20.0; MITF act: 66.8; HSF1 inhib: 10.0

How did c1ccc(-c2csc(Nc3ccccn3)n2)cc1 do in these assays?
SMARCA2 activ: -0.6; esBAF inh: -4.9; HSF-1 act: 81.5*; Wnt bcat act: 18.9; HSF1 inhib: 49.0

Results for CCc1cnc(N2[C@@H](C#N)[C@@H](c3ccc(-c4cccc(F)c4)cc3)[C@@H]2CO)s1 ?
esBAF inh: -3.3

Results for C(=C\c1ccc2ccccc2n1)/c1ccccc1 ?
SMARCA2 activ: 0.8; esBAF inh: -52.5; HSF-1 act: -11.6; Wnt bcat act: -15.0; MITF act: -56.1; HSF1 inhib: -30.0

What do the screens show for `C[C@H]1CN([C@@H](C)CO)C(=O)c2cc(-c3cccnc3)cnc2O[C@H]1CN(C)C(=O)C1CCCCC1`?
esBAF inh: -2.7

How did CCOC(=O)c1c(-c2ccc(C)o2)csc1NC(=O)CSc1nncs1 do in these assays?
SMARCA2 activ: 1.1; esBAF inh: -10.5; HSF-1 act: 95.5*; MITF act: -2.4; HSF1 inhib: 80.3

What do the screens show for `COCCn1c(C)cc(/C=C2/SC(=O)N(C(C)C(=O)OC)C2=O)c1C` (stereo not given)?
SMARCA2 activ: 4.9; esBAF inh: 66.0*; HSF-1 act: 15.2; Wnt bcat act: -2.1; MITF act: 97.1*; HSF1 inhib: 9.5

What do the screens show for `Cc1ccc(S(=O)(=O)N(C)C[C@@H]2Oc3ccc(NS(=O)(=O)c4ccccc4)cc3CC(=O)N([C@H](C)CO)C[C@@H]2C)cc1`?
esBAF inh: 9.4

What do the screens show for `COc1cccc2c(=O)c(C(=O)NCCc3ccccc3)c[nH]c12`?
SMARCA2 activ: 5.3; esBAF inh: 54.9*; Wnt bcat act: 12.3

What do the screens show for `COc1ccc(CN=C(N)N=C(N)N)cc1Cl`?
SMARCA2 activ: -5.1; esBAF inh: -7.5; HSF-1 act: 4.8; Wnt bcat act: -2.8; MITF act: -1.3; HSF1 inhib: -6.2

What do the screens show for `O=C(N[C@@H]1CC[C@H](CCn2cc(C3CCCCC3)nn2)O[C@H]1CO)c1cccnc1`?
esBAF inh: 1.2

What do the screens show for `CCCC#Cc1cnc2c(c1)C(=O)N([C@H](C)CO)C[C@H](C)[C@H](CN(C)C(=O)c1ccc(F)cc1)O2`?
esBAF inh: -5.6

What do the screens show for `Cc1ccccc1C(=O)O/N=C(\N)c1ccc([N+](=O)[O-])cc1`?
SMARCA2 activ: 0.3; esBAF inh: 56.6*; HSF-1 act: 32.9; Wnt bcat act: 25.2; HSF1 inhib: 9.1

Results for C[C@H]1CN([C@@H](C)CO)C(=O)c2cc(NC(=O)Cc3ccccc3)ccc2O[C@@H]1CN(C)S(=O)(=O)c1ccccc1 ?
esBAF inh: 2.9

What do the screens show for `N#Cc1ccc(C#Cc2ccc3oc4ccccc4c(=O)c3c2)cc1`?
SMARCA2 activ: 4.4; esBAF inh: -1.9; Wnt bcat act: -0.3; MITF act: 3.2

Results for CN(Cc1cc2ccccc2[nH]c1=O)C(=O)COc1ccccc1 ?
SMARCA2 activ: -4.8; HSF-1 act: 18.6; Wnt bcat act: 50.1*; MITF act: -3.5; HSF1 inhib: 7.0

Results for S=C(NCc1cccnc1)Nc1ccc(Cl)c(Cl)c1 ?
SMARCA2 activ: -5.7; esBAF inh: 7.8; HSF-1 act: 10.3; Wnt bcat act: -2.2; MITF act: 8.3; HSF1 inhib: 10.3

Results for O=C(/C=C/Nc1cccc([N+](=O)[O-])c1)c1ccco1 ?
SMARCA2 activ: 5.5; esBAF inh: 26.4; HSF-1 act: 14.3; Wnt bcat act: 29.4; MITF act: 69.6; HSF1 inhib: 12.6

How did O=C(OCC(=O)N1CCOCC1)c1ccccc1Cc1ccccc1 do in these assays?
SMARCA2 activ: 3.8; HSF-1 act: 73.7*; Wnt bcat act: -1.3; MITF act: 62.6; HSF1 inhib: 27.4

What do the screens show for `O=C(CSCc1c(F)cccc1F)Nc1ccccc1`?
SMARCA2 activ: 6.9; esBAF inh: 51.4*; HSF-1 act: 32.7; Wnt bcat act: 7.6; HSF1 inhib: 14.8

How did CCCC(=O)Nc1ccc2c(c1)C(=O)N(C)[C@@H]1CC[C@@H](CC(=O)NCCN3CCCCC3)O[C@H]1CO2 do in these assays?
esBAF inh: -1.6

What do the screens show for `N/C(=N\OC(=O)COc1ccc(Cl)cc1Cl)c1ccncc1`?
SMARCA2 activ: 0.5; esBAF inh: 71.2*; Wnt bcat act: 8.0; MITF act: 55.8

What do the screens show for `CCCN1[C@H](C(=O)NCCCN2CCOCC2)[C@@H](CO)[C@@H]2Cn3c(ccc(-c4ccccc4)c3=O)[C@@H]21`?
esBAF inh: -4.3

What do the screens show for `COc1cccc(-c2cnc3c(c2)C(=O)N([C@H](C)CO)C[C@H](C)[C@@H](CN(C)CC2CCCC2)O3)c1`?
esBAF inh: -3.1

How did COc1ccc(NC2=C(NC(C)=O)C(=O)c3ccccc3C2=O)cc1 do in these assays?
SMARCA2 activ: -1.4; esBAF inh: -0.3; HSF-1 act: 15.8; Wnt bcat act: 4.2; MITF act: -37.0; HSF1 inhib: 1.4

Results for COC(=O)c1sc(NC(=O)COc2ccccc2C)nc1C ?
SMARCA2 activ: 0.0; HSF-1 act: 56.8*; Wnt bcat act: 1.5; MITF act: 44.2; HSF1 inhib: 10.7

Results for Nc1nc(COc2ccccc2)cs1 ?
SMARCA2 activ: 7.9*; esBAF inh: 24.9; HSF-1 act: 4.6; Wnt bcat act: 6.6; MITF act: 33.5; HSF1 inhib: -5.7

Results for O=C(/C=C/c1ccccc1Cl)NCCc1ccccc1 ?
esBAF inh: 55.3*; HSF-1 act: 55.2*; Wnt bcat act: -2.1; MITF act: 87.2*; HSF1 inhib: 27.5

What do the screens show for `CC(=O)/C(=N\Nc1ccc(Cl)cc1)Sc1nnc(-c2ccccc2)n1-c1ccccc1`?
SMARCA2 activ: -1.5; HSF-1 act: -62.4; Wnt bcat act: -4.3; MITF act: 5.1; HSF1 inhib: -55.2*

Results for O=[N+]([O-])c1ccc(S(=O)(=O)Nc2cccc(-c3ccc(N4CCOCC4)nn3)c2)cc1 ?
SMARCA2 activ: 3.7; esBAF inh: 27.1; HSF-1 act: 16.6; Wnt bcat act: 13.2; MITF act: 47.5; HSF1 inhib: 11.7

What do the screens show for `C/C(=N\NC(=O)c1ccccn1)c1ccc(Cl)cc1`?
SMARCA2 activ: 5.5; HSF-1 act: 33.6; Wnt bcat act: 46.8*; HSF1 inhib: 24.2

High-throughput results from PubChem.
